Rows were chosen to be rich in hits. Some 2.8% of all compounds tested hit in one or more screens of this group.
CF NFkB inh – cystic fibrosis NF-kB activation inhibition; AID 588850; inhibition, % at 5 µM; KKLEB NF-kB-GFP reporter, PAF-induced, GFP fluorescence overnight; hit rate 0.86% among 360,000;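 active = at least 50% inhibition at 5 µM, scaled per plate between neutral and stimulator controls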;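 also: PAF is a Pseudomonas aeruginosa culture filtrate used as stimulus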
TRPM1 prom inh – inhibitors of MITF-driven TRPM1 promoter in melanoma cells | hit rate 0.83% among 330,000 | SK-MEL-5 TRPM1 promoter luciferase, 24 h | inhibition, % at 12.5 µM;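 active = mean inhibition across replicates of 60% or more, whatever share of single replicates reaches that level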
Peg3 promoter – reduces Peg3 promoter-driven luciferase expression in HeLa | HeLa PEG-Prom luciferase reporter, luminescence, overnight | inhibition, % at 20 µM | hit rate 1.7% among 360,000 | AID 588405;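 active = inhibition of at least 50% at 20 µM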
HIF-2a block – blocks HIF-2a reporter activity; 786-0 RCC cells HIF-2a reporter, luciferase luminescence, overnight; inhibition, % at 18.8 µM; hit rate 0.72% among 360,000; AID 624352;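 active = inhibition of the luminescence signal of 40% or more relative to plate controls, in a single-dose primary screen at 18.75 µM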
Shn3 inh set2 – inhibitors of Schnurri-3 3'UTR reporter in osteoblasts; Clone20 osteoblast Shn3 3'UTR firefly luciferase, 24 h; inhibition, % at 12.5 µM; hit rate 0.52% among 360,000;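 active = mean inhibition of at least 75% with every replicate also reaching 75%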
KKLEB cytotox – CF airway cell cytotoxicity counter-screen. AID 602141. KKLEB CF airway cells viability, ATPlite luminescence, overnight; active compounds read low; cells stimulated with P. aeruginosa culture filtrate. hit rate 0.36% among 360,000. activity change (cytotoxicity), % at 5 µM;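 active = corrected activity change at or below -50% at 5 µM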
Mdm2-MdmX confirm – Mdm2/MdmX (human) interaction inhibition, confirmed; SaOS-2 split-luciferase Mdm2/MdmX complementation, luminescence; hit rate 99% among 740; shares compounds with HIF-2a block; inhibition, % at 8 µM; AID 504601;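 active = mean inhibition of the luminescence signal across two replicates at or above 26 percent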
HIF-2a conf – HIF-2a inhibition, single concentration confirmation; AID 651580; 786-0 RCC cells, HIF-2a luciferase reporter luminescence, overnight; shares compounds with HIF-2a block; inhibition, % at 18.8 µM; hit rate 56% among 1,800;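 active = mean inhibition across four replicates of at least 40 percent at the single tested concentration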
HIF-1a cs – HIF-1a inhibition counter-screen for HIF-2a hits | shares compounds with HIF-2a block | MiaPaCa-2 HIF-1a luciferase reporter, desferoxamine, overnight | hit rate 72% among 1,800 | inhibition, % at 18.8 µM;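 active = mean inhibition of the reporter signal across four replicates at the single tested dose of 50% or more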
Numbers stand for hits; – = inactive; · = no result given.

SMILES	CF NFkB inh	TRPM1 prom inh	Peg3 promoter	HIF-2a block	Shn3 inh set2	KKLEB cytotox	HIF-2a conf	HIF-1a cs	others
COc1cc(OC)cc(-c2cc3nc(C)c(CCC(=O)NCc4ccccc4)c(C)n3n2)c1	–	–	–	69	–	–	79	87
CCCCn1c(=N)n(CC(=O)c2ccc(Br)s2)c2ccccc21	–	89.8	94.8	50.4	–	–	–	98.5	Mdm2-MdmX confirm=103.2
CCOC(=O)c1cnc2ccc(Br)cc2c1NCCO	–	–	–	–	–	–	·	·
CC(C)c1nnc(NC(=O)c2ccc3c(c2)OCO3)s1	–	–	–	–	–	–	·	·
Cc1c(Nc2cc(Cl)c3nonc3c2[N+](=O)[O-])c(=O)n(-c2ccccc2)n1C	94.0	101.8	104.7	98.1	96.3	-55.6	98.5	104.6	Mdm2-MdmX confirm=103.2
Cc1c([N+](=O)[O-])cnc(Sc2ccccc2)c1[N+](=O)[O-]	52	–	–	50	–	–	48	84
CCCCCN=C(N)N/N=C/c1c[nH]c2ccc(OC)cc12	–	97	95	98	–	–	–	100
C=CCS(=O)(=O)c1nc2ccccc2s1	52	–	104	88	–	–	–	–
CCCOc1ccc(C(=O)C(CN2CCOCC2)c2ccccc2)cc1 (stereo not drawn)	–	–	94	63	–	–	–	100
CCN(CC(=O)Nc1c(F)cccc1F)C(=O)c1cc(S(=O)(=O)N(CC)CC)ccc1N1CCCCC1	–	–	–	48	–	–	–	–
CC(=O)Nc1ccc(OS(=O)(=O)c2ccc(C)cc2C)cc1	–	–	–	80	–	–	88	–
Cn1c(/C=C/c2ccc(Br)cc2)c([N+](=O)[O-])c(=O)n(C)c1=O	–	–	62	92	–	–	55	96
CCOC(=O)c1nnn(-c2nc(N3CCCC3)nc(N3CCCC3)n2)c1-c1ccccc1	–	–	–	–	–	–	·	·
CC[C@@H](C)[C@H](CN[C@H](CNC)C(C)C)NC[C@@H](C)c1ccc(CC(C)C)cc1	–	100	99	–	–	–	·	·	Mdm2-MdmX confirm=103
COCCn1c(C)cc(C(=O)COc2cccnc2[N+](=O)[O-])c1C	–	–	65	51	–	–	65	71
O=C(NCCCN1CCOCC1)C(c1ccccc1)c1ccccc1	–	–	–	–	–	–	·	·
Clc1ccc2c(N/N=C/c3ccccc3Br)ccnc2c1	–	83	84	–	–	–	·	·	Mdm2-MdmX confirm=103
CC(C)(C)c1ccc(-c2noc(CCC(=O)NCc3ccco3)n2)cc1	–	83.1	–	85.1	–	–	92.2	–
CCN(CC)c1ccc(C(NC(=O)C(C)C)c2ccc3cccnc3c2O)cc1 (stereo not drawn)	–	·	–	–	–	–	·	·
CCNC(=O)C1CCCN(C(=O)c2ccccc2)CC1 (stereo not drawn)	–	·	–	–	–	–	·	·
CCN(c1ccccc1)S(=O)(=O)c1ccc(Cl)c(NC(=O)Nc2ccc(Cl)cc2C#N)c1	–	–	–	–	–	–	·	·	Mdm2-MdmX confirm=103
CCC(OC(=O)c1ccc(S(C)(=O)=O)c([N+](=O)[O-])c1)C(=O)NC1C2CC3CC(C2)CC1C3 (stereo not drawn)	104	·	96	81	96	-74	–	105
O=C(O)c1cccc(-c2nc3ccccc3[nH]2)c1	–	–	55.4	69.4	–	–	55.2	–
O=C(COC(=O)COc1ccccc1)Nc1ncc([N+](=O)[O-])s1	–	–	–	–	–	–	·	·
CCCC(=O)NC(c1ccc(Cl)cc1Cl)c1ccc2cccnc2c1O (stereo not drawn)	–	65.6	59.0	–	92.4	–	·	·	Mdm2-MdmX confirm=85.2
SMILES	CF NFkB inh	TRPM1 prom inh	Peg3 promoter	HIF-2a block	Shn3 inh set2	KKLEB cytotox	HIF-2a conf	HIF-1a cs	others
C=C1C(=O)[C@]23C[C@H]1CC[C@H]2[C@]1(C)[C@@H](OC(C)=O)CC[C@@](C)(C(=O)OC)[C@H]1C[C@@H]3OC(C)=O	95	·	99	97	96	-97	98	107
Cc1ccc(OCC(=O)Nc2ccon2)c([N+](=O)[O-])c1	–	–	–	–	–	–	·	·
COc1ccc(NC(=O)C(=O)NCC2CCCN2S(=O)(=O)c2ccc(C)cc2)cc1 (stereo not drawn)	52	72	–	42	–	–	–	–
C[C@@]12CCC=C[C@H]1[C@H](c1ccc3ccccc3c1)N(Cc1ccccc1)C2=O	–	–	–	–	–	–	·	·
O=C(CCN1C(=O)/C(=C/c2ccccc2Cl)SC1=S)Nc1ccccn1	–	–	–	–	–	–	·	·
O=C(CCCN1C(=O)/C(=C/c2ccccc2)SC1=S)Nc1cccc(O)c1	–	–	78.0	72.7	–	–	·	·	Mdm2-MdmX confirm=103.5
CC1CCCCC1NC(=O)C1CCCN(S(=O)(=O)c2ccc(-n3cnnn3)cc2)C1 (stereo not drawn)	–	–	–	–	–	–	·	·
O=C(Nc1ccccc1O)c1ccc2c(c1)C(=O)N(N1C(=O)c3ccccc3C1=O)C2=O	–	–	–	–	–	–	·	·
Cc1ccc2c(C(=O)CCl)c(C)[nH]c2c1	78	69	–	–	–	–	·	·	Mdm2-MdmX confirm=103
O=[N+]([O-])c1c(Nc2ccccc2O)cc(N2CCOCC2)c2nonc12	–	–	–	50.8	·	–	–	71.6
COc1ccc(CCNC(=O)CSc2nc3[nH]ncc3c(=O)n2-c2ccc(C)c(Cl)c2)cc1OC	–	–	–	–	–	–	·	·
Cc1ccc(C)c(OCCn2cc(C(=O)O)c3ccccc32)c1	–	–	–	–	–	–	·	·
CC(=O)Nc1ccc(C(=O)N/N=C/c2ccccc2OCc2ccccc2)cc1	–	–	–	–	–	–	·	·
CCc1ccc(NC(=O)c2cnn3ccccc23)cc1	–	–	–	50	–	–	68	75
Cc1ccc(NC(=O)[C@H](Cc2c[nH]c3ccccc23)NC(=O)[C@@H]2Cc3ccccc3CN2)c(C)c1	–	·	–	–	–	–	·	·	Mdm2-MdmX confirm=98
CCc1ccc(/C=C2\SC(=S)N(CCC(=O)N3CCN(C)CC3)C2=O)cc1	–	–	–	–	–	–	·	·
Cc1ccc(NC(=O)CCn2c(=S)oc3ccccc32)cc1F	–	–	–	–	–	–	·	·
O=c1oc(-c2ccccc2)cc(Cl)c1Cl	74	–	109	42	–	-103	–	107
